For 35 compounds, Potency results are on record in PubChem BioAssay AID1347165 (National Center for Advancing Translational Sciences (NCATS), 2019).

Structures are written as SMILES. Hit rate of the full screen: of about 220,000 compounds, about 5,700 (2.6%) were called active. A call without a number means that no potency is given here. Another 18% or so got no clear call; they are omitted. The call rests on the fitted dose curve; in most records, active means well fitted inhibition curve with a large enough effect; inconclusive means small, poorly fitted or top-dose-only effect; inactive means no such curve, though single readings can be large or run the other way. For the sample, actives were picked, then their nearest neighbours and some compounds at random.
Potency means the concentration at half of the fitted maximal effect.

Chain of Lysine-specific demethylase 5B (Homo sapiens) (Q9UGL1 whole entry, looked up): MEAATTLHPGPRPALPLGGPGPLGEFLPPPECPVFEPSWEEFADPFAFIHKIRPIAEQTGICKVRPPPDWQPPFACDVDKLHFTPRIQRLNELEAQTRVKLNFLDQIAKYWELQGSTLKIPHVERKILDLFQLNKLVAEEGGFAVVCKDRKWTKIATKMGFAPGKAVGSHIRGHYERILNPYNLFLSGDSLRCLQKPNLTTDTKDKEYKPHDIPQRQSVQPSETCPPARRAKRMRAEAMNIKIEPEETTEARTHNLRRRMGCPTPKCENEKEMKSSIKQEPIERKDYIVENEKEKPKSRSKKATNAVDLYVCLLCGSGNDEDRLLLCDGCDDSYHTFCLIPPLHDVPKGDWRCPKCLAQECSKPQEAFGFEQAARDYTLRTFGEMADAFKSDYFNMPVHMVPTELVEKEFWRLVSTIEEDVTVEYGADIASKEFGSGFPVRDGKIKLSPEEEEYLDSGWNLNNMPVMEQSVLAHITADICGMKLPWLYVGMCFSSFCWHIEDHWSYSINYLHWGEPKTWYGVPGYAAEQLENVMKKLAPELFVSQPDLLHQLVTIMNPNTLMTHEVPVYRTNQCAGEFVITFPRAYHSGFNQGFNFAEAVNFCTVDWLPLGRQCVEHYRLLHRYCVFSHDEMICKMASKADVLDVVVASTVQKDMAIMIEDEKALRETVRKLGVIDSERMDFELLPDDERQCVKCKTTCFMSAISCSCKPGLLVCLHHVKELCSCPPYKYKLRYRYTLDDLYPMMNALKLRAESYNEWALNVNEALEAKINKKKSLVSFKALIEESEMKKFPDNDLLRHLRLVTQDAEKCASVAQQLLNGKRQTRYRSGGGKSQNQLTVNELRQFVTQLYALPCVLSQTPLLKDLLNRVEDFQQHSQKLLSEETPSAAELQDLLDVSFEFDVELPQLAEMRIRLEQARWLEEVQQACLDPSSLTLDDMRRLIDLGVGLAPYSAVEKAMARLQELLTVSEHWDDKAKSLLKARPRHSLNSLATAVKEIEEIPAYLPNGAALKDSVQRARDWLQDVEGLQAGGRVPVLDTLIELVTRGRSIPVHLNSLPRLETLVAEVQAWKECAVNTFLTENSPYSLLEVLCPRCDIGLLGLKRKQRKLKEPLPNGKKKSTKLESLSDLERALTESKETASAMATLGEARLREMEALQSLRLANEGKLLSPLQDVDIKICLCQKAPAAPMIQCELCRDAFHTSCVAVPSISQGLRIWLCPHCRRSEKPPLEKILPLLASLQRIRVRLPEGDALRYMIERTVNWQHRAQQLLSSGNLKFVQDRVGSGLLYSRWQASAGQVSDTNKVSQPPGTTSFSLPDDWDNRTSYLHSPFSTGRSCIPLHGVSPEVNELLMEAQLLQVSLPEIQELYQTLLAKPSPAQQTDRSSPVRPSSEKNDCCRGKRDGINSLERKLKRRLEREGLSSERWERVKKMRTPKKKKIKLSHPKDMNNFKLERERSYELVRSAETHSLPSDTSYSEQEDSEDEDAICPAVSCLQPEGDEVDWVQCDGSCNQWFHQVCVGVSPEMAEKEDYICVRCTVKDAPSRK

This assay concerns the target Lysine-specific demethylase 5B (Homo sapiens) (UniProt Q9UGL1). Kind of assay: Primary screen for KDM5B Histone Demethylases FDH-coupled qHTS. Further: nearly all actives have a fitted effect of over 70% in size. As to conditions: FDH-coupled NADH fluorescence (FDH is formaldehyde dehydrogenase); series mostly up to 57.7 µM. The source says: Assay Submitter (PI): Qin Yan, Ph.D. (Yale University) and Xiaodong Cheng, Ph.D. (MD Anderson) This project was funded as part of the NCI NEXT Program and Chemical Biology Consortium (CBC) The histone demethylases, KDM5A and KDM5B catalyze the demethylation of lysine 4 on histone H3 (H3K4me3/2). They are overexpressed in a variety of cancers and have been implicated in cancer cell growth, metastasis, drug resistance, and tumor growth. KDM5A is amplified and overexpressed in breast and gastric cancer; and is translocated in leukemia. While KDM5B is highly expressed in human mammary tumors and breast cancer cell lines, but not in normal adult breast tissue. Moreover, knockdown of KDM5B leads to upregulation of tumor suppressor genes, including BRCA1. The goal of this project is to employ qHTS to identify selective small molecule inhibitors of KDM5A/B demethylase activity to better understand the role of KDM5 in cancer and to develop novel therapies. We employed an FDH-coupled assay previously reported by Sakurai et al. to monitor in vitro KDM5 demethylase activity. Compounds showing dose response inhibition are re-acquired, validated, and tested for non-specific interference with the formaldehyde dehydrogenase (FDH) counterscreen. True inhibitors are validated using an AlphaLisa secondary screen, which employs an H3K4(me2-1)-specific antibody to monitor demethylation of a biotin-tagged H3K4(me3) peptide substrate. Inhibitors are profiled against KDM4A and KDM6A AlphaLisa counterscreens to determine level of demethylase specificity; and against the TruHits counterscreen to eliminate non-specific inhibitory activity on the AlphaLISA detection method. Selective inhibitors identified from the primary and secondary screening are tested in cells using immunofluorescence to monitor global H3K4 tri-methylation as a measure of KDM5A/B inhibition. Early Translation Branch (ETB) National Center for Advancing Translational Sciences (NCATS), Rockville, MD National Institute of Health (NIH), Bethesda, Maryland [1] Sakurai, M et al. A miniaturized screen for inhibitors of Jumonji histone demethylases. Mol Biosyst. 2010 Feb;6(2):357-64. doi: 10.1039/b912993f. Epub 2009 Oct 8.
Materials: 1536-well Black, solid bottom, medium binding assay plate is purchased from Greiner Bio-one. The enzymes (KDM5B) and substrate (H3K4me3/2) are provided by the principal investigators. The buffer for this assay is composed of 50mM HEPES at pH 7.5 with 0.01% Tween-20. FDH coupled Demethylase qHTS protocol: Three microliter enzyme mix (buffer + 200nM KDM5BDeltaAP final concentration) is dispensed into the assay plate using the BioRAPTR Flying Reagent Dispenser (FRD; […]). Compound (at various final concentration) and control solution is pin transferred to the assay plate using the Kalypsys 1536-pin tool apparatus. The assay plate is incubated for 10 min at room temperature followed by addition of 1uL substrate mix (buffer + 100uM ascorbic acid, 50uM ferrous ammonium sulfate, 12.5uM H3K4Me3, 25uM a-ketoglutarate, 0.25 mM NAD+, 0.25 U/mL formaldehyde dehydrogenase using the FRD yielding a total reaction volume of 4 uL. Initial fluorescence (Read1) is detected using the PerkinElmer ViewLux plate reader equipped with 340 nm excitation and 450 nm emission filters. The final fluorescence (Read2) signal is obtained after 30 min of room temperature incubation. Delta RFU is calculated (Read2 - Read1) and is used to generated dose response curves.
A general note: In qHTS, concentration-response curves come from the screen itself.
Take `O=C(Nc1ccccc1)N1C[C@@H]2C[C@H](C1)c1c(-c3ccc(Cl)cc3)ccc(=O)n1C2`: the Potency result is “inactive”.

As to `CC(C)(C)NC(=O)NC(=O)CCl`, the Potency result is “inactive”.

For the compound `Cc1ccc(C(=O)N2[C@H]3CC[C@@H]2c2cnc(-c4ccccc4)nc2C3)c(C)c1`, the Potency result was “inactive”.

For the compound `O=C(COc1ccccc1)N1C[C@@H]2C[C@H](C1)c1c(-c3ccccc3F)ccc(=O)n1C2`, the Potency result was “inactive”.

Take `Cc1ccc(C(=O)NC[C@H]2C[C@@H]3CCN2C[C@@H]3c2cc(-c3ccco3)nc(C)n2)cc1`: the Potency is 39.8 µM (active).

On to `Cc1ccccc1-c1ccc2n(c1=O)C[C@H]1C[C@@H]2CN(C(=O)CSCC(=O)O)C1`, for which the Potency was 39.8 µM (active).

Consider `O=C(Nc1ccc2n(c1=O)C[C@H]1C[C@@H]2CN(C(=O)c2ccccn2)C1)c1ccc(F)cc1`, for which the Potency entry was “inactive”.

On to `CCOC(=O)c1c(C)n(Cc2ccccc2Cl)c2ccc(O)cc12`, for which the Potency entry was “inactive”.

Regarding `COc1ccccc1-c1cc([C@H]2CN3CC[C@H]2C[C@@H]3CNC(=O)c2ccco2)nc(C)n1`, the Potency is 31.6 µM (active).

Regarding `Cc1nc(C)c(C(=O)N2[C@H]3CC[C@@H]2c2cnc(-c4ccccc4)nc2C3)s1`, the Potency result was “inactive”.

Regarding `c1ccc(CCN2CCC3(CC2)OCCO3)cc1`, the Potency result is “inactive”.

With `COc1ccccc1-c1cc([C@H]2CN3CC[C@H]2C[C@@H]3CNC(C)=O)n(C)n1`, the Potency entry is “inactive”.

As to `COc1ccccc1-c1cc([C@H]2CN3CC[C@H]2C[C@@H]3CNC(=O)c2ccco2)n(C)n1`, the Potency result was “inactive”.

For the compound `O=C(NC1CCCCC1)N1C[C@@H]2C[C@H](C1)c1c(-c3ccccc3F)ccc(=O)n1C2`, the Potency result was “inactive”.

For `O=C(c1ccncc1)N1C[C@@H]2C[C@H](C1)c1ccc(C3CCCCC3)c(=O)n1C2`, the Potency entry was “inactive”.

Regarding `COc1ccc(/C=C\[N+](=O)[O-])c(OC)c1`, the Potency result was “inactive”.

As for `O=C(Nc1ccc(Cl)cc1)N1C[C@@H]2C[C@H](C1)c1c(-c3ccccc3F)ccc(=O)n1C2`, the Potency result was “inactive”.

As for `Cc1ccc(NC(=O)N(Cc2ccc3c(c2)OCO3)C2CCN(Cc3ccccc3)CC2)cc1F`, the Potency result is “inactive”.

As to `CCCS(=O)(=O)N1C[C@@H]2C[C@H](C1)c1ccc(-c3ccccc3C)c(=O)n1C2`, the Potency is 39.8 µM (active).

As for `COc1ccc(-c2cc([C@H]3CN4CC[C@H]3C[C@@H]4CNC(=O)C3CCCCC3)n(C)n2)cc1`, the Potency result was “inactive”.

On to `CCCS(=O)(=O)NC[C@H]1C[C@@H]2CCN1C[C@@H]2c1cc(-c2ccccc2)nc(C)n1`, for which the Potency result was “inactive”.

For `Cc1nc(-c2ccc(N(C)C)cc2)cc([C@H]2CN3CC[C@H]2C[C@@H]3CNC(=O)C2CCC2)n1`, the Potency is 39.8 µM (active).

`Cc1nc(-c2ccc(C(F)(F)F)cc2)cc([C@H]2CN3CC[C@H]2C[C@@H]3CNC(=O)c2ccco2)n1`: the Potency entry was “inactive”.

As to `COc1ccc(C(=O)NC[C@H]2C[C@@H]3CCN2C[C@@H]3c2cc(-c3ccccc3)nn2C)cc1`, the Potency result is “inactive”.

Consider `Cc1nc(-c2ccccc2)cc([C@H]2CN3CC[C@H]2C[C@@H]3CNC2CCOCC2)n1`, for which the Potency entry is “inactive”.

For the compound `C=C[C@H]1CN2CC[C@H]1C[C@@H]2CNCc1ccc(C(F)(F)F)cc1`, the Potency result is “inactive”.

Regarding `COc1ccc(-c2cc([C@H]3CN4CC[C@H]3C[C@@H]4CNC(=O)C3CC3)n(C)n2)cc1OC`, the Potency result was “inactive”.

As to `Cc1ccc(CN2CCC3(CCNCC3)C2)c(O)c1`, the Potency entry is “inactive”.

For `Cn1nc(-c2cccs2)cc1[C@H]1CN2CC[C@H]1C[C@@H]2CNC(=O)Nc1ccccc1`, the Potency result is “inactive”.

`CC(=O)Nc1ccc(-c2ccc3n(c2=O)C[C@H]2C[C@@H]3CN(C3CCN(C)CC3)C2)cc1`: the Potency is 39.8 µM (active).

For the compound `COc1cc2c(cc1Oc1cccc(N(C)C)c1)NC(=O)C21CCN(Cc2ccccn2)CC1`, the Potency result is “inactive”.

On to `CN(C)C(=O)Oc1ccc2c(=O)c(-c3ccc(Br)cc3)c(C(F)(F)F)oc2c1`, for which the Potency entry is “inactive”.

`CC1(C)NN1CCCCN1NC1(C)C` (stereo not given): the Potency entry was “inactive”.

Consider `COc1ccc(-c2cc([C@H]3CN4CC[C@H]3C[C@@H]4COC(=O)NC(C)C)nc(C)n2)cc1`, for which the Potency is 28.2 µM (active).

Turning to `COC1CN(c2ccc(C)cc2)C12CCNCC2` (stereo not given), the Potency result is “inactive”.
